A number with no mark means an inactive call.

This assay relates to Vero E6 infected with SARS-CoV-2. The assay can be described thus: SARS-CoV-2 infection rate relative to infected DMSO; higher = more infection, active = 60 or less. The settings on record: 24 h.
Regarding `CC(=O)OCC1=C(C(=O)O)N2C(=O)[C@@H](N)[C@H]2SC1` [7-aminocephalosporanic-acid] (10 µM), the SARS-CoV-2 infection rate is 104%.

On to `O=C(NCCO)c1cc(C(=O)NCCO)cc(C(=O)NCCO)c1` (10 µM), for which the SARS-CoV-2 infection rate is 102%.

As for `Cc1ccc(S(=O)(=O)Cc2nc(-c3ccc(C(=O)NCc4cccnc4)cc3)oc2C)cc1` (0.833333 µM), the SARS-CoV-2 infection rate was 93%.

`O=C1c2ccccc2CCC1CNCCc1ccc(O)cc1` (stereo not given) (10 µM): the SARS-CoV-2 infection rate was 106%.

Regarding `O=C1NC(=O)C(c2cnc3ccccn23)=C1c1cn2c3c(cc(F)cc13)CN(C(=O)N1CCCCC1)CC2` (10 µM), the SARS-CoV-2 infection rate is 105%.

On to `COc1ccc2c(NC(=O)Nc3cccc(C(F)(F)F)n3)ccnc2c1` (10 µM), for which the SARS-CoV-2 infection rate is 101%.

`C[C@@H]1C[C@H]2[C@@H]3CCC4=CC(=O)C=C[C@]4(C)[C@@]3(Cl)[C@@H](O)C[C@]2(C)[C@@]1(OC(=O)c1ccco1)C(=O)CCl` (10 µM): the SARS-CoV-2 infection rate is 78%.

As to `COC(=O)C1=C(C#N)NC(C)=C(C(=O)OC(C)C)C1c1cccc([N+](=O)[O-])c1` (stereo not given) [nilvadipine] (10 µM), the SARS-CoV-2 infection rate is 106%.

For `O=C(O)Cn1c(C(=O)Nc2nc(-c3ccccc3Cl)cs2)cc2ccccc21` (10 µM), the SARS-CoV-2 infection rate was 93%.

On to `CCc1cccc(CC)c1NC(=O)N1Cc2[nH]nc(NC(=O)c3ccc(N4CCN(C)CC4)cc3)c2C1` (10 µM), for which the SARS-CoV-2 infection rate is 113%.

`CCCCC(=O)O[C@]1(C(=O)CO)CC[C@H]2[C@@H]3CCC4=CC(=O)CC[C@]4(C)[C@H]3[C@@H](O)C[C@@]21C` [hydrocortisone-valerate] (10 µM): the SARS-CoV-2 infection rate is 107%.

Turning to `C[C@@H]1C(=O)O[C@H]2C[C@@]34[C@H]5C[C@@H](C(C)(C)C)[C@]36[C@@H](OC(=O)[C@@H]6O)O[C@@]4(C(=O)O5)[C@]21O` [Ginkgolide A] (10 µM), the SARS-CoV-2 infection rate was 114%.

On to `COc1cc([C@@H]2c3cc4c(cc3[C@@H](O[C@@H]3O[C@@H]5CO[C@@H](C)O[C@H]5[C@H](O)[C@H]3O)[C@H]3COC(=O)[C@H]23)OCO4)cc(OC)c1O` [etoposide] (10 µM), for which the SARS-CoV-2 infection rate was 104%.

On to `Cc1cccc(/C=N/Nc2cc(N3CCOCC3)nc(OCCc3ccccn3)n2)c1` (10 µM), for which the SARS-CoV-2 infection rate is 43.5% (active).

`CC1(C)Cc2c(-c3ccccc3)c(-c3ccc(Cl)cc3)c(CC(=O)O)n2C1` [licofelone] (10 µM): the SARS-CoV-2 infection rate was 105%.

As for `NCC(=O)N[C@@H](CCC(N)=O)C(=O)O` (10 µM), the SARS-CoV-2 infection rate is 108%.

Turning to `CCN1CCCC1=O` [1-ethyl-2-pyrrolidone] (10 µM), the SARS-CoV-2 infection rate is 104%.

Turning to `Cc1noc(C)c1-c1cc(O)cc([C@@H](O)c2ccccc2)c1` (10 µM), the SARS-CoV-2 infection rate is 104%.

`O=c1cc[nH]c(=O)[nH]1` [uracil] (10 µM): the SARS-CoV-2 infection rate is 108%.

As to `Cn1ncnc1[C@H]1c2n[nH]c(=O)c3cc(F)cc(c23)N[C@@H]1c1ccc(F)cc1` [talazoparib] (0.833333 µM), the SARS-CoV-2 infection rate was 113%.

In the case of `C[C@]12CC[C@@H]3c4ccc(O)cc4CC[C@H]3[C@@H]1CC[C@@H]2OC(=O)CCC1CCCC1` [estradiol-cypionate] (10 µM), the SARS-CoV-2 infection rate is 99%.

Take `O=C(O)CCNC(=O)c1ccccc1` [betamipron] (10 µM): the SARS-CoV-2 infection rate was 118%.

As for `NC(=O)C(c1ccccc1)(c1ccccc1)[C@@H]1CCN(CCc2ccc3c(c2)CCO3)C1` [darifenacin] (10 µM), the SARS-CoV-2 infection rate was 106%.

`CC1Oc2cc(cnc2N)-c2c(nn(C)c2C#N)CN(C)C(=O)c2ccc(F)cc21` (stereo not given) (10 µM): the SARS-CoV-2 infection rate was 99.5%.

For `COc1ccccc1N1CCN(CCCCN2C(=O)c3ccccc3C2=O)CC1` (10 µM), the SARS-CoV-2 infection rate is 99%.

Take `COc1cc2c(cc1OC)CN(C(=O)[C@@H](NCc1ccncc1)C(C)(C)C)CC2` (10 µM): the SARS-CoV-2 infection rate was 105%.

Turning to `CCC(=O)[C@@]1(C)[C@H](C)C[C@H]2[C@@H]3CCC4=CC(=O)C=C[C@]4(C)[C@H]3[C@@H](O)C[C@@]21C` [rimexolone] (10 µM), the SARS-CoV-2 infection rate was 98.5%.

As for `COC(=O)[C@H](NC(=O)c1cc(-c2ccccc2)nc2ccccc12)c1ccccc1` (10 µM), the SARS-CoV-2 infection rate was 100%.

With `COc1ccc(C(=O)CC2(O)C(=O)Nc3c(Cl)ccc(Cl)c32)cc1` (stereo not given) (0.833333 µM), the SARS-CoV-2 infection rate was 95%.

On to `CC[C@@H](c1ccc(F)c(F)c1)n1c(C(=O)OC)c(-c2ccno2)[nH]c1=S` (10 µM), for which the SARS-CoV-2 infection rate is 93.5%.

Turning to `Cc1onc(O)c1C[C@@H](N)C(=O)O` (racemic) (10 µM), the SARS-CoV-2 infection rate was 104%.

For the compound `COc1cc(-c2cc(-c3cccc(O)c3)cnc2N)cc(OC)c1OC` (10 µM), the SARS-CoV-2 infection rate is 95%.

On to `CC(=O)N1CC[N+](C)(C)CC1` [4-acetyl-1,1-dimethylpiperazinium] (10 µM), for which the SARS-CoV-2 infection rate was 88.5%.

For `CCN1CCN(C(=O)Cc2ccc(Nc3ncc(F)c(Nc4ccc(C(=O)Nc5ccccc5Cl)cc4)n3)cc2)CC1` [aurora-a-inhibitor-i] (10 µM), the SARS-CoV-2 infection rate is 86%.

Take `OC1(c2ccc(Cl)c(C(F)(F)F)c2)CCN(CCCC(c2ccc(F)cc2)c2ccc(F)cc2)CC1` [penfluridol] (0.833333 µM): the SARS-CoV-2 infection rate was 79%.

For `O=C(Nc1ccccc1C(=O)NC1CCCCNC1=O)c1cc2ccccc2s1` (stereo not given) (10 µM), the SARS-CoV-2 infection rate was 99.5%.

Turning to `COC(=O)C1=CCCN(C)C1` [arecoline] (10 µM), the SARS-CoV-2 infection rate was 100%.

As to `NC12CC3CC(CC(C3)C1)C2` [amantadine] (10 µM), the SARS-CoV-2 infection rate was 110%.

As to `COc1cc(C[C@H]2c3cc(OC)c(OC)cc3CCN2C)c(Oc2cc3c(cc2OC)-c2c(OC)c(OC)cc4c2[C@H](C3)N(C)CC4)cc1OC` [thaliblastine] (10 µM), the SARS-CoV-2 infection rate was 30.5% (active).

As for `Fc1ccc2nc(CCC#Cc3ccccn3)cn2c1` [dipraglurant] (10 µM), the SARS-CoV-2 infection rate was 103%.

Source of the values: the supplement of paper PMC13380429.
